# Reference: PubChem BioAssay (NCI)
# This is part of a sample that, as a whole, favours compounds with a hit. Of some 83,000 tested, about 20% had one in any assay.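 Treatment: one concentration, 48 hours, 96-well format. Scoring: percent growth, with anything below 10 considered active.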 A number with no mark means an inactive call. Active and inactive are the calls of the source.
# Key:
# Assay in all cases: NCI-60 one-dose screen, 48 h (100 = growth as untreated, 0 = no growth, -100 = all killed)
# Details in all cases: 10 µM unless noted
# NCI-H23 lung = test system: NCI-H23 lung
# NCI-H322M lung = test system: NCI-H322M lung
# HOP-62 NSCLC = test system: HOP-62 NSCLC
# NCI-H460 lung = test system: NCI-H460 lung
# HOP-92 NSCLC = test system: HOP-92 NSCLC
# NCI-H522 lung = test system: NCI-H522 lung
# A549/ATCC NSCLC = test system: A549/ATCC NSCLC
# 786-0 renal = test system: 786-0 renal
# COLO 205 colon = test system: COLO 205 colon
# DU-145 prostate = test system: DU-145 prostate
# K-562 leukemia = test system: K-562 leukemia
# MALME-3M melanoma = test system: MALME-3M melanoma
# MDA-MB-231 breast = test system: MDA-MB-231 breast
# RXF 393 renal = test system: RXF 393 renal
# SF-268 CNS = test system: SF-268 CNS
# SF-295 CNS = test system: SF-295 CNS
# SF-539 CNS = test system: SF-539 CNS
# UACC-257 melanoma = test system: UACC-257 melanoma
# M14 melanoma = test system: M14 melanoma
# HCT-15 colon = test system: HCT-15 colon
SMILES,growth (NCI-H23 lung),growth (NCI-H322M lung),growth (HOP-62 NSCLC),growth (NCI-H460 lung),growth (HOP-92 NSCLC),growth (NCI-H522 lung),growth (A549/ATCC NSCLC),growth (786-0 renal),growth (COLO 205 colon),growth (DU-145 prostate),growth (K-562 leukemia),growth (MALME-3M melanoma),growth (MDA-MB-231 breast),growth (RXF 393 renal),growth (SF-268 CNS),growth (SF-295 CNS),growth (SF-539 CNS),growth (UACC-257 melanoma),growth (M14 melanoma),growth (HCT-15 colon)
O=c1oc2ccc(Cl)cc2c(=O)n1-c1ccc(Cl)cc1F,-4.79% (active),4.88% (active),-6.42% (active),3.59% (active),-12.9% (active),-20.9% (active),5.46% (active),5.1% (active),6.93% (active),15.3%,4.6% (active),-29.9% (active),-17% (active),4.5% (active),7.63% (active),-64.2% (active),1.24% (active),-15.1% (active),0.632% (active),1.3% (active)
COc1ccc(C2=NN(/C=C3\SC(=O)NC3=Nc3ccc(F)cc3)C(c3ccc(F)cc3)C2)cc1 (stereo not given),96.9%,93.7%,105%,101%,99.7%,91.2%,92%,92.7%,106%,102%,94.3%,94.3%,93.8%,96%,97.9%,90.8%,106%,103%,104%,98.9%
O=c1oc2ccc(F)cc2c(=O)n1-c1ccc(I)cc1F,2.97% (active),8.02% (active),-3.36% (active),3.08% (active),-17.6% (active),-15.8% (active),5.88% (active),0.0953% (active),53.9%,14.8%,7.88% (active),-22.1% (active),-25.4% (active),-1.5% (active),12.2%,-40% (active),3.66% (active),-14.8% (active),3.58% (active),5.2% (active)
O=c1oc2ccc(F)cc2c(=O)n1-c1ccc(F)cc1F,11.4%,36.7%,30.5%,14.7%,-29% (active),-8.1% (active),15.2%,73.1%,93.9%,28.3%,15.7%,-6.02% (active),51.1%,33.5%,15%,37.9%,18.5%,17.5%,29%,23.3%
COc1ccc(CCN2C(=O)CCSC2=S)cc1,80%,87.6%,18.6%,77%,41.9%,11.1%,96.6%,16.8%,36.3%,13.8%,29.2%,76.7%,59.2%,18.7%,46.2%,67.2%,7.31% (active),85.4%,61.2%,12.4%
c1ccc2c(c1)oc1cc3sccc3nc12,101%,99.2%,89.5%,104%,95.1%,93%,102%,96.1%,109%,114%,98.1%,102%,101%,109%,97.5%,108%,98.8%,104%,94.7%,99.5%
O=C1/C(=C/c2ccc(O)cc2)COc2ccc(O)cc21,92.2%,98.2%,114%,105%,124%,87.7%,107%,109%,114%,104%,55.9%,100%,107%,125%,101%,107%,98.1%,104%,102%,75.9%
O=c1oc2ccc(I)cc2c(=O)n1-c1ccc(F)cc1F,6.34% (active),9.77% (active),2.25% (active),6.35% (active),-29.9% (active),-7.49% (active),6.11% (active),21.3%,104%,15.5%,7.26% (active),-21% (active),33.3%,11.1%,9.2% (active),3.91% (active),13.7%,-4.46% (active),21%,15.6%
COc1ccc(CCN2CCC(CN(C)Cc3cnn(-c4ccccc4)c3)CC2)cc1,31.9%,46.4%,30%,3.48% (active),37.3%,43.7%,4.78% (active),25.6%,30.1%,28.6%,10.4%,18.4%,21.6%,35%,21%,47.5%,19.7%,19.1%,-19.2% (active),26.2%
COc1ccccc1N1CCN(C(CNS(=O)(=O)c2ccc(Cl)cc2)c2cccnc2)CC1 (stereo not given),96.6%,128%,94%,77.1%,79.5%,110%,90.8%,42.4%,108%,85.1%,28.4%,60.2%,71%,36.3%,90.8%,2.26% (active),64.9%,120%,104%,49%
COC(=O)[C@H](NC(=O)C1(C)CCC[C@]2(C)[C@H]3C[C@H]4C(C(C)C)=C[C@]3(CC[C@@H]12)[C@@H]1C(=O)CCC(=O)[C@@H]14)C(C)C (stereo not given in full),103%,96.2%,99.8%,113%,96.8%,102%,94.4%,102%,110%,106%,96.9%,104%,90.8%,105%,96.5%,94.8%,100%,104%,102%,95.3%
C1=CC2(C=C1)OC21CCC2(C=CC3(C2)OC3C2CCCCC2)CC1 (stereo not given),116%,105%,112%,103%,104%,106%,101%,100%,120%,112%,113%,108%,108%,119%,104%,106%,101%,108%,102%,101%
COc1cc2nc(-c3cnc(N(C)C)nc3)nc(NC3CCN(Cc4ccccc4)CC3)c2cc1OC,-33.8% (active),-85.7% (active),-70.4% (active),-71.1% (active),-76.8% (active),-64.2% (active),-66.3% (active),-71% (active),-82.5% (active),-83.9% (active),-40.4% (active),-74.4% (active),-87.7% (active),-78.6% (active),-60% (active),-92% (active),-92.9% (active),24.1%,-80.6% (active),-85.9% (active)
CCN1C(=O)N(CC)C2C1NN=c1s/c(=C3\C(=O)N(CC(C)(C)C)c4ccccc43)c(=O)n12 (stereo not given),45%,60.5%,47%,4.52% (active),78.6%,-4.26% (active),30.1%,39.9%,-38.1% (active),6.12% (active),4.89% (active),71.3%,26%,12.3%,40%,15.9%,-17.9% (active),71.4%,18.3%,14.2%
C#CCn1cc(C=C2C(=O)N(C)C(=O)N(C)C2=O)c2cc(Cl)ccc21,110%,102%,107%,106%,107%,88.7%,120%,111%,122%,112%,106%,97.9%,105%,103%,96.8%,96.4%,94.5%,112%,108%,111%
COc1ccccc1C(=O)O/N=C(\N)Cc1cccc2ccccc12,80.9%,97.6%,94.6%,70.7%,91%,85%,70.1%,106%,67.8%,99.1%,75.7%,23.6%,77.3%,102%,80.9%,52.2%,97.2%,73.9%,86.3%,75.7%
